Most compounds without a hit are left out; they make up all but 0.72% or so of the library.
CtBP-E1A blk – blocks the CtBP interaction with E1A | AlphaScreen GST-E1A/His-CtBP binding, 1536-well; stronger effect = lower value | activity change, % (no concentration beside the values) | 340,000 compounds, 0.49% hits; in the data active means activity change below about -65%; inconclusive means mostly about -30% to -63%
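In 5 uL wells, 23 nL compound meets equimolar GST-E1A and His-CtBP (5X stock 125 nM each) for 2 h, 37 °C. Beads (5X, 50 ug/mL) then 1 h, 37 °C, dark.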
Eya2 inh – blocks the phosphatase activity of human Eya2. O00167. recombinant Eya2, OMFP fluorescence dephosphorylation (OMFP is methylfluorescein phosphate). Potency, µM (highest dose often 76.9 µM), actives largely listed as inhibitors. 330,000 compounds, 0.006% hits
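Eya2 protein (added as 0.2 uM solution) was preincubated with compound for 10 min at ambient temperature in 50 mM HEPES pH 7.5, 50 mM NaCl, 5 uM MgCl2, 0.05% BSA, 1 mM DTT. OMFP (added at 50 uM) then reacted 10 min; fluorescence read at 485/525 nm.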
RGS4 inhibitor – blocks human RGS4-accelerated GTP hydrolysis. Transcreener GDP fluorescence polarization, RGS4-accelerated GTP hydrolysis. Potency, µM (titrated, usually from 114 µM), usual class: inhibitors. 390,000 compounds, 0.039% hits. AID 504845; further: nearly all actives have a fitted effect of over 75% in size
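MLSMR compounds (23 nl, pin-transferred) preincubated 10 min at room temperature with a 500nM (2x) first reagent, then RGS4 at 900nM (2x) plus Transcreener GDP mix added; fluorescence polarization (620/688 nm) read before and after 90 min at 30 °C.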
USP2a block – blocks human ubiquitin-specific protease USP2a; Potency, µM (series often up to 38.3 µM), usual class: inhibitors; 330,000 compounds, 0.01% hits; USP2 core, Ub-CHOP2 coupled fluorogenic reporter, 485/531; O75604
Target sequence (O75604 whole entry, looked up): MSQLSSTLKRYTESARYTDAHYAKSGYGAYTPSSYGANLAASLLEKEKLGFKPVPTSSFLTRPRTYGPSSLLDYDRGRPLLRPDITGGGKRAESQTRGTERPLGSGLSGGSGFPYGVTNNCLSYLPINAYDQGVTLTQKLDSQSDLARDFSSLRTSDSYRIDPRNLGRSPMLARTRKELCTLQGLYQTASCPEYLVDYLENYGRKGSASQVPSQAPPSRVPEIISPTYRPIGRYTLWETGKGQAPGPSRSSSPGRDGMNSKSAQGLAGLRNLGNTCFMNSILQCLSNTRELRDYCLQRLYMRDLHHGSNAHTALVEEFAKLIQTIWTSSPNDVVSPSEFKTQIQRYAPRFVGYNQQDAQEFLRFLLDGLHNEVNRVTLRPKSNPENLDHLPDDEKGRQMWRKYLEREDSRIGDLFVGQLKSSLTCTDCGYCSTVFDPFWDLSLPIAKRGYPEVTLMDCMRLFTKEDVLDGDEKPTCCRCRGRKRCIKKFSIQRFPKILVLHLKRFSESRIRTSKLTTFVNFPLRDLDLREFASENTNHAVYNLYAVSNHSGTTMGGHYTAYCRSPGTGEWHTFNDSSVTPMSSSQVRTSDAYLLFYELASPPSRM
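Deubiquitinase activity read as fluorescence (485/531 nm) after Ub-CHOP2 cleavage activates the enterokinase reporter on its substrate; USP2 core 10nM, Ub-CHOP2 and substrate 25nM each, 30min compound preincubation then 60min RT; data normalized to NEM, curves fitted.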
Six1-Eya2 blk – inhibitors of human Six1/Eya2 interaction. Q15475+O00167. AlphaScreen GST-Six1/His-Eya2 binding, biochemical; stronger effect = lower value. activity change, % (no concentration beside the values). 360,000 compounds, 0.56% hits. AID 651725; in the data active means activity change below about -65%; inconclusive means mostly about -30% to -63%
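AlphaScreen luminescence read after one hour at 37 °C in darkness. Pin-transferred compounds met GST-Six1 and His-Eya2 protein (5X stock 250 nM/500 nM) plus glutathione donor and Ni-chelate acceptor beads (5X, 50 ug/mL).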
PI4K2A block – inhibitors of human PI4K2A | purified PI4K2A, ADP-Glo luminescence, 1 h; stronger effect = lower value | activity change, negative = inhibition, % at 76.9 µM | 420,000 compounds, 0.13% hits; in the data active means activity change below about -50%; inconclusive means mostly about -30% to -49%
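PI4K2A activity was measured by ADP-Glo luminescence: enzyme (4 ug/mL stock) and phosphatidylinositol (1.2 mM stock) in Tris pH 7.5/MgCl2/EGTA/Triton X-100 buffer were reacted with ATP (300 microM stock) for one hour at ambient temperature.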
Hits are given with their value; 0 = inactive; ? = inconclusive; - = no result shown; [ ] = dose if it differs, or a comment. Unless noted, the call rests on the fitted dose curve; in most records, active means well fitted curve in the direction sought with a large enough effect; inconclusive means small, poorly fitted or top-dose-only effect, or another doubt; inactive means no such curve, though single readings can be large; an effect the other way counts as inactive or inconclusive.

SMILES	CtBP-E1A blk	Eya2 inh	RGS4 inhibitor	USP2a block	Six1-Eya2 blk	PI4K2A block
COc1cccc(/C=N/NC(=O)CNC(=O)c2ccco2)c1O	?	0	0	0	-84.4	0
Cc1nc(N)sc1-c1csc(Nc2cc(N(C)C)ccc2Cl)n1	?	-	-	-	-73	0
CCC(C)C(=O)N1c2ccccc2C(=C2SC(C(=O)OC)=C(C(=O)OC)S2)C(=S)C1(C)C (stereo unspecified)	-83.2	0	0	0	-79.8	0
O=C(c1ccc2c(c1)N(Cc1ccc(Cl)cc1)C(=O)c1ccccc1S2=O)N1CCN(c2ccccc2F)CC1 (stereo unspecified)	-	-	0	-	-	0
CCC(C)NC(=O)CSc1nc2n[nH]c(C)c2c(=N)n1-c1ccc(OC)cc1 (stereo unspecified)	-85	0	0	0	-74	0
C=CCn1c(SCC(N)=O)nc2ccccc2c1=O	-	-	0	-	-	-
O=C(CCC1N=C2c3ccccc3N=C(SCc3ccc(F)cc3)N2C1=O)NCCc1ccccc1 (stereo unspecified)	-	-	0	-	-	0
O=C(CSc1ccc2nnc(-c3ccccn3)n2n1)Nc1nccs1	-88	0	0	0	-81	0
Cc1cccc(C)c1Nc1c(-c2ccccn2)nc2ccccn12	-	0	0	0	-84	0
COc1cccc(/C=N/NC(=O)C(=O)Nc2ccccc2OC(F)(F)C(F)F)c1O	-73.1	0	0	0	-85.8	0
CCCCCC/C=N/Nc1nnc(Cc2ccc(OC)c(OC)c2)c(=O)[nH]1	?	0	0	0	-74	0
CCN(c1ccccc1)c1nc(N)nc(C#N)n1	-	-	0	-	-	-
Cc1cccc(S(=O)(=O)c2c(N)n(/N=C/c3ccccc3)c3nc4ccccc4nc23)c1	0	0	0	0	0	0
CN(CCC#N)C(=O)COC(=O)c1c2c(nc3ccccc13)/C(=C/c1ccco1)CC2	0	0	?	0	?	-53
CC(=O)Nc1ccc(S(=O)(=O)NC2=C(N3CCN(c4ccc(F)cc4)CC3)C(=O)c3ccccc3C2=O)cc1	-78	0	0	0	-79	0
COc1ccc(-c2[nH]ncc2C(=O)NCc2cccc(Cl)c2)cc1	-	-	0	-	-	0
O=C1c2ccccc2-c2onc3ccc(N4CCCC4)c1c23	?	?	?	?	-68	0
O=[N+]([O-])c1cc(CN2CCN(c3ccccc3)CC2)c(O)c2ncccc12	-94.6	0	0	0	-90.8	0
Cc1cc(C)n(CCC(=O)N/N=C/c2ccccc2O)n1	0	0	0	0	?	0
O=C(O)c1ccc(NS(=O)(=O)c2ccc3c(c2)C(=O)c2ccccc2C3=O)cc1	?	0	0	0	-71.7	0
CCOC(=O)Cc1csc(NC(=O)c2cccs2)n1	0	0	0	0	0	-84
O=C(NCc1ccco1)c1cccc2c(-c3ccc(F)c(F)c3)coc12	0	-	-	-	0	0
COc1cc(C)c2sc3ccccc3c(=O)c2c1NCCN(C)C	0	-	-	-	-74.9	0
CCOc1ccc(NC(=O)CN(C)C(=O)C2CC(=O)N(c3ccc4c(c3)OCCO4)C2)cc1OCC (stereo unspecified)	0	0	0	0	0	0
Cc1ccc(NC(=S)N=Nc2c(O)[nH]c3ccccc23)cc1	0	0	0	0	0	0
SMILES	CtBP-E1A blk	Eya2 inh	RGS4 inhibitor	USP2a block	Six1-Eya2 blk	PI4K2A block
CCC(C)NC(=O)c1ccccc1-c1ccccc1C(=O)NC(C)CC (stereo unspecified)	0	0	0	0	0	0
CC[n+]1c(/C=C/C=C/N(C(C)=O)c2ccccc2)sc2ccccc21	0	0	?	0	0	0
O=C(Oc1ccc(C(=S)N2CCCCC2)cc1)c1ccccc1	0	0	0	0	0	0
O=C(Cn1ncc2ccc(Cl)cc21)NCc1ccc(F)cc1	-	-	0	-	-	0
CSc1ccccc1NC(=O)CN(C)C(=O)COc1cccc2cccnc12	-85	0	0	0	-85	0
CCc1c(C)sc2c1CCN(C(=O)Nc1ccccc1Cl)C2c1ccc(OC)cc1 (stereo unspecified)	-	-	0	-	-	0
Cc1ccccc1CNC(=O)CCCn1c(=O)c2cccn2c2cccnc21	-	-	0	-	-	0
CN1CCN(C2CCN(Cc3ccc(O)c4ncccc34)CC2)CC1	-	0	0	0	-	0
O=C1C(=Cc2cn(-c3ccccc3)nc2-c2ccc(OCc3ccccc3)cc2)SC(=S)N1CCS(=O)(=O)O	0	-	-	-	-74	0
CCOC(=O)c1ccc(NC(=O)c2cn3c4c(ccc(Cl)c4c2=O)OC(C)C3)cc1 (stereo unspecified)	-	-	0	-	-	0
Cn1c(=O)cc2c3c(c(N4CCCCC4)ccc31)C(=O)c1ccccc1-2	-	0	0	0	?	0
O=[N+]([O-])c1cc(Br)c(O)c(/C=N/Nc2nnnn2-c2cccc3ccccc23)c1	-70	0	0	0	?	0
CC(CCc1ccccc1)NC(=O)COC(=O)c1ccc(NC(N)=O)cc1 (stereo unspecified)	0	0	0	0	0	0
C#CCOc1ccc(/C=C2/C(=O)N(c3cccc(C(=O)O)c3)N=C2C)cc1OC	0	0	?	0	0	?
CC/C(=C\C(=O)c1ccncc1)Nc1ccc(O)cc1	0	0	0	0	0	-50
COc1ccccc1NC(=O)CSc1nnc2c3ccccc3n(C(C)C)c2n1	-	-	0	-	-	0
CCOC(=O)/C(=N\Nc1ncnc2ccccc12)c1ccc(OC)cc1	0	0	0	0	0	0
Cc1ccc2[nH]c(C(=O)Nc3ccccc3)cc2c1	-	-	0	-	-	0
CC(=O)Nc1ccc(C(=O)N/N=C/c2cc(Br)cc(Br)c2O)cc1	?	0	0	0	-65	0
COc1cc(/C=N/NC(=O)c2ccccc2)ccc1O	0	0	0	0	0	0
COC(=O)C1CCN(C2=C(NS(=O)(=O)c3ccc(Cl)cc3)C(=O)c3ccccc3C2=O)CC1	-79	0	0[11.4 µM]	0	-67	0
CCn1c(C)nc2cc(-c3nc4n(n3)Cc3ccccc3-4)ccc21	0	0	0	0	0	-68.9
Cc1cc(C(=O)COC(=O)/C=C/c2cccc(Br)c2)c(C)n1C	-66	0	0	0	?	0
c1ccc(CN2CCN(CCCNc3ccc4nnc(-c5ccccc5)n4n3)CC2)cc1	0	0	0	0	-69	0
Cc1cc(C)n2c(Nc3c(C)cccc3C)c(-c3ccccn3)nc2n1	?	-	-	-	-90	0
Cc1cc(-n2c(SCC(=O)Nc3ccc(Br)cc3)nc3n[nH]c(C)c3c2=N)ccc1Cl	0	0	0	0	0	0
COc1ccc(OC)c(Nc2nc(-c3c(C)nc4ncccn34)cs2)c1	-82	0	0	0	?	0
O=C(Nc1cccc(O)c1)c1cc(-c2ccc3c(c2)OCO3)on1	0	0	0	0	0	-71.6
O=C(Nc1nc(-c2ccccn2)cs1)c1ccc2c(c1)OCCO2	?	0	?	0	-82	0
COc1ccc(CCNC(=O)CCCCn2c(=O)c3ccccc3n(Cc3cccc(C)c3)c2=O)cc1OC	-	-	0	-	-	0

Screens deposited in PubChem BioAssay by National Center for Advancing Translational Sciences (NCATS).
